Only some compounds are listed: those with a hit (about 6.7% of all), similar ones and a draw of the others.
GDH-TPI inh = GDH-TPI coupled enzyme inhibition counter-screen; inhibition, % at 4.8 µM; hit rate 1.2% among 360,000; GDH-TPI coupled enzyme counterscreen, NADH absorbance; in the data active means inhibition above about 30%;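 further: 0% = DMSO wells and 100% = wells lacking the enzyme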
Mtb FBA inh = inhibits M. tuberculosis FBA enzyme. P9WQA3. purified M. tuberculosis FBA, fluorescence read-out. inhibition, % at 1 µM. hit rate 2.3% among 360,000. AID 588726; in the data active means inhibition above about 27%;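 further: 0% = vehicle and 100% = reference inhibitor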
Target sequence (P9WQA3 whole entry, looked up): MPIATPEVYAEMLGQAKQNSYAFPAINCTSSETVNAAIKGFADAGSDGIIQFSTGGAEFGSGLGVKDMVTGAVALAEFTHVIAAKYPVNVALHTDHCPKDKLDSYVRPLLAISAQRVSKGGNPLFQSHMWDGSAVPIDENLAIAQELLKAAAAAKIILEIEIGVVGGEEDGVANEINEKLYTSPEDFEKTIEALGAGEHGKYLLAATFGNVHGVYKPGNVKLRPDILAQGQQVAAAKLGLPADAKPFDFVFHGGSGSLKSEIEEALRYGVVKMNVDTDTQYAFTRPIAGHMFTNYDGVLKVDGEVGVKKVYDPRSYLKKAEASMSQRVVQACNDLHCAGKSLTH
BoNT-F LC inh = blocks Botulinum neurotoxin F light chain protease; inhibition, % at 10 µM; AID 588497; Multiplex microsphere protease cleavage assay, flow cytometry; hit rate 0.22% among 360,000; in the data active means inhibition above about 35%, passing the limit was not always enough; inconclusive means no clear call, values can overlap the other calls; further: plate controls were buffer without enzyme for full effect and enzyme alone for no effect
BoNT-A LC inh2 = inhibitors of Botulinum neurotoxin A light chain protease | AID 588499 | hit rate 0.17% among 360,000 | multiplex microsphere protease substrate cleavage, flow cytometry | inhibition, % at 10 µM; further: plate controls were buffer without enzyme for full effect and enzyme alone for no effect
Autofluor counter = counter-screen for toxin protease inhibitors: compound fluorescence. compound autofluorescence counterscreen, microsphere flow cytometry; hits give high values. fluorescence intensity (no concentration beside the values). hit rate 3.1% among 360,000. AID 624483; in the data active means fluorescence intensity above about 16000; inconclusive means no clear call, values can overlap the other calls
Anthrax LF prot = inhibitors of Bacillus anthracis lethal factor protease; P15917; multiplex microsphere protease cleavage assay, LF; inhibition, % at 10 µM; hit rate 0.12% among 360,000; further: plate controls were buffer without enzyme for full effect and enzyme alone for no effect
Starred values were filed as active, the others as inactive; ? = inconclusive; . = no result shown; + = active, no number. Unless noted, no stated cut-off is given here; in the data, active means inhibition above about 30%; inconclusive means no clear call, values can overlap the other calls; inactive means below that.

SMILES	GDH-TPI inh	Mtb FBA inh	BoNT-F LC inh	BoNT-A LC inh2	Autofluor counter	Anthrax LF prot
Cn1c(N)c(N=O)c(=O)n(C)c1=S	43*	-2	-1	0	3670	0
CC(=O)c1ccc(NC(=O)CCC(=O)OCC(F)(F)C(F)F)cc1	-6	-1	-2	?	20248*	1
CCOC(=O)c1sc(/N=C/c2c(O)n(-c3ccccc3)c(=O)[nH]c2=O)c(C#N)c1C	15	-1	-1	0	3321	3
COc1cc(/C(C)=N/Nc2ccc(C(=O)O)cc2)cc(OC)c1OC	29	-1	-2	0	2323	-2
Cc1ccc(OCC(O)CN2CCOCC2)cc1C (stereo not drawn)	1	1	10	5	3949	-7
CCN(CC)C(=O)Cn1c(=O)n(C)c2ccccc21	5	0	-7	-1	3540	0
COc1cc(C(=O)N(Cc2ccc(C)o2)C2CCS(=O)(=O)C2)cc(OC)c1OC (stereo not drawn)	-1	-2	3	3	4718	-1
COc1ccc(C2NC(=O)NC(C)=C2[N+](=O)[O-])cc1OC (stereo not drawn)	37*	0	5	0	3603	5
Cn1cnnc1SCc1ccc(C(=O)N=Nc2c(O)n(C)c3ccccc23)cc1	33*	2	-15	-1	3029	-5
Cc1ccc(-n2c(C)cc(C=C(C#N)C#N)c2C)cc1	39*	-1	-21	0	3605	-2
O=C(NCC1CCCO1)c1cc(-c2ccco2)nc2ccccc12 (stereo not drawn)	28	183*	17	0	4110	2
Cc1ccc(NC(=O)C/C(N)=N/OC(=O)Nc2cccc(Cl)c2)cc1	2	0	3	2	7545	1
CC(=O)Nc1ccc(OC(=O)c2cccs2)cc1	0	2	-5	?	16646*	-1
COc1ccc(OCCCC(=O)Nc2ccc3c(c2)OCO3)cc1	-5	-3	-2	0	16175*	0
COc1cc(CC(=O)OCC(=O)NCc2cccs2)cc(OC)c1OC	4	2	0	4	?	0
Clc1cccc(-c2ccc(/C=N/n3cnnc3)o2)c1	50*	0	-6	-1	6747	-3
Cc1ccc(S(=O)(=O)N2CCN(C(=O)COC(=O)/C=C/c3ccc(C(F)(F)F)cc3)CC2)c(C)c1	11	5	-3	0	3739	-4
N#Cc1nc(-c2ccccc2F)oc1NCc1cccc2c1OCO2	13	14	-5	0	12488	-3
CC(C)C(C(=O)Nc1ccc2c(c1)OCCO2)N1C(=O)c2ccccc2C1=O (stereo not drawn)	-1	1	-7	0	8355	-6
CCOC(=O)C(c1ccccc1)C(Nc1ccccc1)c1ccccn1 (stereo not drawn)	-1	2	2	0	5919	-2
COc1ccc(C(=O)c2ccccc2CN2C(=O)c3ccccc3C2=O)cc1	-4	-3	2	0	3771	0
CCc1ccccc1OCC(=O)N(CC)CC(=O)NCc1ccc(F)cc1	2	-5	-1	0	2085	0
CN(C)C(=O)c1cn(-c2ccccc2)nc1-c1cccs1	-7	2	0	?	23620*	-3
COc1cccc2nc3c(C(=O)NCCN(C)C)cccc3cc12	9	1	-14	2	3587	3
CCCC1=C(C(=O)OCC)C2(C(=O)Nc3ccc(C)cc32)C(C#N)=C(N)O1 (stereo not drawn)	-16	0	1	?	20310*	2
SMILES	GDH-TPI inh	Mtb FBA inh	BoNT-F LC inh	BoNT-A LC inh2	Autofluor counter	Anthrax LF prot
N#C/C(=C\c1ccc(Sc2ccc(Cl)cc2)o1)c1nc2ccccc2[nH]1	-1	-8	0	4	2469	3
N#C/C(=N\Nc1ccc(F)cc1)C(=N)N1CCCCC1	14	-2	-13	0	8218	-3
COc1ccc(CCNc2ccncn2)cc1	5	-1	2	0	5963	-10
O=c1[nH]ncc(N/N=C\c2ccncc2)c1Cl	44*	-4	-5	0	2513	-2
CCOP(=O)(OCC)c1nc(-c2cccc3ccccc23)oc1N1CCCCC1	2	175*	-4	0	4329	-4
COc1ccc(NC(=O)CSc2ccc(-c3cccs3)nn2)c(OC)c1	9	4	2	0	3222	2
CCN(CC(=O)Nc1ccc2c(c1)OCO2)Cc1nc2ccccc2c(=O)[nH]1	7	0	13	1	3036	-1
Cc1cc(=O)[nH]c(SC/C=C/c2ccccc2)n1	3	-1	-8	-7	17675*	-5
COc1ccc(-c2cc(C(=O)N3CCCC3)c3ccccc3n2)cc1	14	148*	-8	-3	4922	-2
Cc1ccc(S(=O)(=O)NC2CCC(C(=O)O)CC2)cc1 (stereo not drawn)	-8	0	-3	-1	17170*	1
Cc1nc([N+](=O)[O-])cn1CCCCN1C(=O)c2ccccc2C1=O	16	-1	?	0	3348	-1
Nc1ncc([N+](=O)[O-])cc1Br	52*	0	4	0	3583	-4
CC(C)C[C@@H](CNCC(=O)[C@H](Cc1c[nH]c2ccccc12)NC(=O)c1[nH]cnc1C(=O)N[C@H](CN)CC(C)C)NC(=O)c1nc[nH]c1C(=O)N[C@@H](CC(=O)O)C(=O)O	11	6	-3	0	3403	-11
O=S1(=O)NC(=NCc2ccccc2)c2ccccc21	-1	3	6	?	19517*	-6
CCOc1ccccc1NC(=O)CC1NCCNC1=O (stereo not drawn)	-6	0	7	4	18163*	-14
Nc1c(C(=O)NCc2ccco2)c2nc3ccccc3nc2n1CCc1ccccc1F	8	70*	-6	4	10070	-7
CN1CCN(S(=O)(=O)c2cccc(S(=O)(=O)c3cccc(S(=O)(=O)N4CCN(C)CC4)c3)c2)CC1	-10	0	0	-1	21260*	0
CC1CCc2nn(CC(=O)N3CCN(C(=O)c4ccco4)CC3)cc2C1 (stereo not drawn)	-6	-1	-6	0	5466	0
Cc1nn(-c2ccccc2)c(C)c1/C=N/NC(=O)c1cc(-c2cccs2)[nH]n1	9	-2	-9	0	1994	-5
O=c1[nH]ncc(N/N=C\c2cccs2)c1Cl	36*	-4	0	0	2520	-2
Cc1cc(=O)[nH]c(SCCCOc2ccc(F)cc2)n1	-5	0	-1	0	23808*	1
CCC1C(=O)N(c2nc(C)cc(C)n2)N=C1C (stereo not drawn)	2	-4	0	2	19066*	3

Bioassay records (PubChem)
